# Measured values from PubChem BioAssay (NCATS).
# Results filed as inconclusive are left out. Where a call stands in place of a potency, no number is given. Active and inactive are the calls of the source. Calls follow the shape of the dose curve; as a rule, active = well fitted curve in the direction sought with a large enough effect; inconclusive = small, poorly fitted or top-dose-only effect, or another doubt; inactive = no such curve, though single readings can be large; an effect the other way counts as inactive or inconclusive.
# Columns and labels:
# [1] = Quantitative High-Throughput drug screen in 47 multiple myeloma cell lines against the NCATS MIPE library collection: H1112_PLB cell viability assay (AID 1918967; also: nearly all actives have a fitted effect of over 30% in size; also: potency is read from the fitted curve at half-maximal effect)
# How it was run: (§1)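 CellTiter-Glo ATP luminescence gave viability after 48 h compound treatment at 37C of 500 multiple myeloma cells per well. Normalisation used DMSO-only wells as 100% and media-only wells as 0% viability; primary qHTS of approved and investigational drugs.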
# [2] = Quantitative High-Throughput drug screen in 47 multiple myeloma cell lines against the NCATS MIPE library collection: Karpas25_ECACC cell viability assay (AID 1918968; also: nearly all actives have a fitted effect of over 35% in size; also: potency is read from the fitted curve at half-maximal effect)
# How it was run: as §1
# [3] = Quantitative High-Throughput drug screen in 47 multiple myeloma cell lines against the NCATS MIPE library collection: KMS12BM_JCRB cell viability assay (AID 1918971); also: nearly all actives have a fitted effect of over 35% in size; also: potency is read from the fitted curve at half-maximal effect
# How it was run: (§2)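 Steps: seed 500 cells per well; pin-transfer MIPE 4.0 library; incubate 48 h at 37C, 5% CO2, humidified; add CellTiter-Glo, 5 min room temperature; read luminescence.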
# [4] = Quantitative High-Throughput drug screen in 47 multiple myeloma cell lines against the NCATS MIPE library collection: KMS21BM_JCRB cell viability assay (AID 1918974); conditions: ATP luminescence, 48 h; viability: at 45.8 µM (top of the series) unless noted
# How it was run: as §1
# [5] = Quantitative High-Throughput drug screen in 47 multiple myeloma cell lines against the NCATS MIPE library collection: NCIH929_DSMZ cell viability assay (AID 1918978); also: nearly all actives have a fitted effect of over 35% in size; also: potency is read from the fitted curve at half-maximal effect
# How it was run: (§3)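 Cells were exposed to library compounds for 48 hours, after which ATP was measured by CellTiter-Glo. Signal was taken as median relative luminescence units.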
# [6] = Quantitative High-Throughput drug screen in 47 multiple myeloma cell lines against the NCATS MIPE library collection: MM1S_ATCC cell viability assay (AID 1918980); also: nearly all actives have a fitted effect of over 45% in size; also: potency is read from the fitted curve at half-maximal effect
# How it was run: as §3
# [7] = Quantitative High-Throughput drug screen in 47 multiple myeloma cell lines against the NCATS MIPE library collection: LP1_DSMZ cell viability assay (AID 1918982); also: nearly all actives have a fitted effect of over 35% in size; also: potency is read from the fitted curve at half-maximal effect
# How it was run: as §3
# [8] = Quantitative High-Throughput drug screen in 47 multiple myeloma cell lines against the NCATS MIPE library collection: KMS28PE_JCRB cell viability assay (AID 1918983); also: nearly all actives have a fitted effect of over 35% in size; also: potency is read from the fitted curve at half-maximal effect
# How it was run: as §3
# [9] = Quantitative High-Throughput drug screen in 47 multiple myeloma cell lines against the NCATS MIPE library collection: MMM1_PLB cell viability assay (AID 1918976)
# How it was run: as §3
# [10] = Quantitative High-Throughput drug screen in 47 multiple myeloma cell lines against the NCATS MIPE library collection: OCIMY1_PLB cell viability assay (AID 1918979); also: nearly all actives have a fitted effect of over 35% in size; also: potency is read from the fitted curve at half-maximal effect
# How it was run: as §3
# [11] = Quantitative High-Throughput drug screen in 47 multiple myeloma cell lines against the NCATS MIPE library collection: OCIMY7_PLB cell viability assay (AID 1918987); also: nearly all actives have a fitted effect of over 65% in size; also: potency is read from the fitted curve at half-maximal effect
# How it was run: as §3
# [12] = Quantitative High-Throughput drug screen in 47 multiple myeloma cell lines against the NCATS MIPE library collection: KMS27_JCRB cell viability assay (AID 1918970); also: nearly all actives have a fitted effect of over 30% in size; also: potency is read from the fitted curve at half-maximal effect
# How it was run: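 Each line is seeded at 500 cells per well and treated with library compounds for 48 hours under 37 °C, 5% CO2. CellTiter-Glo is then added for 5 min at room temperature before median relative luminescence is recorded.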
# [13] = Quantitative High-Throughput drug screen in 47 multiple myeloma cell lines against the NCATS MIPE library collection: KMS12PE_JCRB cell viability assay (AID 1918972); also: nearly all actives have a fitted effect of over 30% in size; also: potency is read from the fitted curve at half-maximal effect
# How it was run: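 Viability readout: CellTiter-Glo luminescence following 5 min room-temperature incubation with reagent. Prior exposure: 48 h, 37C, humidified 5% CO2, 500 cells per well.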
# [14] = Quantitative High-Throughput drug screen in 47 multiple myeloma cell lines against the NCATS MIPE library collection: KMS20_JCRB cell viability assay (AID 1918973); also: nearly all actives have a fitted effect of over 45% in size; also: potency is read from the fitted curve at half-maximal effect
# How it was run: as §1
# [15] = Quantitative High-Throughput drug screen in 47 multiple myeloma cell lines against the NCATS MIPE library collection: KMS26_JCRB cell viability assay (AID 1918975); also: nearly all actives have a fitted effect of over 45% in size; also: potency is read from the fitted curve at half-maximal effect
# How it was run: as §2
# [16] = Quantitative High-Throughput drug screen in 47 multiple myeloma cell lines against the NCATS MIPE library collection: MM1R_ATCC cell viability assay (AID 1918981); also: nearly all actives have a fitted effect of over 35% in size; also: potency is read from the fitted curve at half-maximal effect
# How it was run: as §3
# [17] = Quantitative High-Throughput drug screen in 47 multiple myeloma cell lines against the NCATS MIPE library collection: L363_DSMZ cell viability assay (AID 1918984); also: nearly all actives have a fitted effect of over 40% in size
# How it was run: as §3
# [18] = Quantitative High-Throughput drug screen in 47 multiple myeloma cell lines against the NCATS MIPE library collection: KMS34_JCRB cell viability assay (AID 1918985); also: nearly all actives have a fitted effect of over 40% in size
# How it was run: as §3
# [19] = Quantitative High-Throughput drug screen in 47 multiple myeloma cell lines against the NCATS MIPE library collection: MOLP8_DSMZ cell viability assay (AID 1918977); also: nearly all actives have a fitted effect of over 45% in size; also: potency is read from the fitted curve at half-maximal effect
# How it was run: as §3
Structure (SMILES),Potency [1],Potency [2],Potency [3],viability [4],Potency [5],Potency [6],Potency [7],Potency [8],Potency [9],Potency [10],Potency [11],Potency [12],Potency [13],Potency [14],Potency [15],Potency [16],Potency [17],Potency [18],Potency [19]
C[C@H](NC(=O)Cc1cc(F)cc(F)c1)C(=O)N[C@@H]1C(=O)N(C)c2ccccc2-c2ccccc21,5.9 µM (active),5.26 µM (active),inactive,138% (active),4.69 µM (active),9.35 µM (active),inactive,inactive,–,–,–,–,–,–,–,–,–,–,–
CCC(C)n1ncn(-c2ccc(N3CCN(c4ccc(OC[C@H]5CO[C@](Cn6cncn6)(c6ccc(Cl)cc6Cl)O5)cc4)CC3)cc2)c1=O (some centres not stated),inactive,inactive,3.32 µM (active),–,inactive,inactive,–,14.8 µM (active),2.96 µM (active),4.18 µM (active),inactive,–,–,–,–,–,–,–,–
C[C@]12CC[C@H](O)CC1=CC[C@@H]1[C@H]2CC[C@]2(C)C(c3cccnc3)=CC[C@H]12,inactive,–,inactive,–,–,–,–,inactive,–,inactive,–,inactive,inactive,inactive,inactive,inactive,inactive,inactive,–
CCn1c(-c2nonc2N)nc2c(C#CC(C)(C)O)ncc(OC[C@H]3CCCNC3)c21,14.8 µM (active),1.18 µM (active),14.8 µM (active),–,0.0209 µM (active),0.0264 µM (active),–,0.296 µM (active),–,4.18 µM (active),8.33 µM (active),0.418 µM (active),–,–,–,0.0418 µM (active),–,–,–
Clc1cccc(Cl)c1NC1=NCCN1,inactive,inactive,–,–,–,18.7 µM (active),inactive,inactive,–,inactive,–,inactive,inactive,inactive,–,–,inactive,inactive,inactive
Cc1ccc(-n2nc(C(C)(C)C)cc2NC(=O)Nc2ccc(OCCN3CCOCC3)c3ccccc23)cc1,1.18 µM (active),1.05 µM (active),–,–,–,4.18 µM (active),inactive,–,20.9 µM (active),inactive,2.96 µM (active),–,–,–,26.4 µM (active),–,–,–,–
CN1CCN(CCCN2c3ccccc3Sc3ccc(C(F)(F)F)cc32)CC1,7.43 µM (active),4.18 µM (active),inactive,–,2.09 µM (active),1.05 µM (active),inactive,–,–,inactive,5.9 µM (active),–,inactive,16.6 µM (active),inactive,inactive,–,–,–
CC(C)C[C@H](NC(=O)[C@@H](O)[C@H](N)Cc1ccccc1)C(=O)O,20.9 µM (active),–,23.5 µM (active),–,20.9 µM (active),18.7 µM (active),20.9 µM (active),20.9 µM (active),–,–,20.9 µM (active),inactive,inactive,11.8 µM (active),23.5 µM (active),20.9 µM (active),–,–,20.9 µM (active)
CC(=O)Oc1ccccc1C(=O)O,7.43 µM (active),inactive,–,–,4.18 µM (active),5.26 µM (active),–,inactive,–,inactive,5.26 µM (active),inactive,inactive,–,11.8 µM (active),18.7 µM (active),inactive,–,inactive
CCOc1ccn(-c2ccc(F)cc2)c(=O)c1C(=O)Nc1ccc(Oc2ccnc(N)c2Cl)c(F)c1,13.2 µM (active),2.35 µM (active),–,–,–,16.6 µM (active),–,–,–,inactive,–,–,–,–,inactive,–,–,–,–
NC(=O)C1CCCc2c1[nH]c1ccc(Cl)cc21 (configuration not stated),inactive,inactive,1.66 µM (active),–,–,–,inactive,inactive,–,inactive,–,–,14.8 µM (active),–,–,14.8 µM (active),–,–,–
C[C@@H]1CN(Cc2ccc(F)cc2)[C@@H](C)CN1C(=O)c1cc2c(C(=O)C(=O)N(C)C)cn(C)c2cc1Cl,13.2 µM (active),9.35 µM (active),–,–,–,10.5 µM (active),–,–,23.5 µM (active),inactive,14.8 µM (active),14.8 µM (active),20.9 µM (active),–,18.7 µM (active),–,–,–,–
CNC[C@H](O)c1cccc(O)c1,inactive,4.69 µM (active),–,–,–,inactive,inactive,inactive,–,inactive,–,inactive,inactive,–,inactive,–,–,–,–
Nc1nccc(-c2ccc3noc(-c4ccc(Cl)cc4)c3c2)n1,inactive,inactive,–,–,20.9 µM (active),16.6 µM (active),–,inactive,–,inactive,20.9 µM (active),inactive,–,–,–,–,inactive,–,inactive
N=c1nc(N2CCCCC2)cc(N)n1O,inactive,26.4 µM (active),–,–,–,inactive,inactive,inactive,–,inactive,37.2 µM (active),inactive,inactive,–,–,inactive,–,–,–
